Compound activity as filed in PubChem.
The entries come from a sample that favours hits as a whole.
RBX1-CUL1 inh: inhibitors of human ROC1-CUL1 ubiquitin ligase activity | E3 ubiquitin-protein ligase RBX1 (Homo sapiens) + Cullin-1 (Homo sapiens), P62877+Q13616 | in vitro K48 di-Ub FRET, acceptor:donor ratio, 45 min | inhibition, % at 10 µM | 0.6% of 140,000 active; in the data active = inhibition above about 25%
Target sequence (P62877 whole entry, looked up): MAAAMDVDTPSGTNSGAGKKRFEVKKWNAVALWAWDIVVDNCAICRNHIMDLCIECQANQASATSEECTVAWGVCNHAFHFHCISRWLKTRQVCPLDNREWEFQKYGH
Target sequence (Q13616 whole entry, looked up): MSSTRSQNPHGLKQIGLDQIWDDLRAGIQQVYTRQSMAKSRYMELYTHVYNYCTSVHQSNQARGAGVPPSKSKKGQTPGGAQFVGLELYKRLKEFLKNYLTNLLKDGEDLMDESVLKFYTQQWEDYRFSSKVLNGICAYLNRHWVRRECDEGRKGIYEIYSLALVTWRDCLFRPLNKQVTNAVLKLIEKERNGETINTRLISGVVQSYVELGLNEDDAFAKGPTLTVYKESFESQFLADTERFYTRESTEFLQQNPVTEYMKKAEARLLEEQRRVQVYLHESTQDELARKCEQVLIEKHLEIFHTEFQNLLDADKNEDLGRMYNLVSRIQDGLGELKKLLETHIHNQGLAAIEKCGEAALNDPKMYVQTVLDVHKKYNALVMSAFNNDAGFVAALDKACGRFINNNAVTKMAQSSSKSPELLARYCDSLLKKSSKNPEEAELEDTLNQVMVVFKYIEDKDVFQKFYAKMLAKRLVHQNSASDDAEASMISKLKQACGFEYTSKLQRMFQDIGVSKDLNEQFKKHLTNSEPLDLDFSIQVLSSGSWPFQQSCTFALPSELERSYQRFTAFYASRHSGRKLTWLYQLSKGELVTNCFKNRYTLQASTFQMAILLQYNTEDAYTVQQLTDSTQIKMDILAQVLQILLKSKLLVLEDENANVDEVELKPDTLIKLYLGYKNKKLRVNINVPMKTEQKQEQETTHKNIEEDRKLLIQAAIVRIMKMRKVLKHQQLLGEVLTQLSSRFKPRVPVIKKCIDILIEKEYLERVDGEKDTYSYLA
Active calls of the source: *.

SMILES	RBX1-CUL1 inh
CN1CCN(Cc2nc(N)nc(Nc3cccc(Cl)c3)n2)CC1	3.5
Cc1cc(C(=O)N2CCCC(CCc3ccccc3C)C2)nc(C)n1 (configuration not stated)	-5.7
O=C(c1cc2c(ccc3ccccc32)oc1=O)N1CCN(Cc2ccccc2)CC1	8.8
Clc1nc2ccccc2n2c(-c3ccccc3)nnc12	25.2*
CC1(C)CC(=O)C2=C(C1)OC(=N)C(C#N)C2(C(F)(F)F)C(F)(F)F (configuration not stated)	7.9
COc1cccc(/C=C/C(=O)C2C=C(Br)C=C(Br)C(=O)C2=O)c1 (configuration not stated)	-3.3
O=C1C(Cl)=C(Cl)C(=O)C(CCNc2ncccn2)=C1Cl	97.9*
CCc1ccc(C(=O)N/N=C/c2ccc3ccccc3c2)nc1	0.0
Cc1ccc2c(c1)nnn2S(=O)(=O)c1ccc([N+](=O)[O-])cc1	-5.3
COc1cccc(Cn2nnc3c2C(=O)c2ccccc2C3=O)c1	-0.8
CC(=O)Oc1c(Br)cc2oc(=O)sc2c1Br	33.7*
O=C(O)C1CC(=O)N(c2ccc(I)cc2)C1 (configuration not stated)	7.7
COc1cc(/C=C/c2nn(-c3ccc(Br)cc3)c3c(=O)ccccc23)cc(OC)c1OC	5.8
Cc1ccc(NC(=O)/C=C/c2ccc(C)o2)c(Br)c1	63.2*
O=C(Nc1ccnn1C1CCN(C(=O)COc2ccccc2)CC1)C1CCOC1 (configuration not stated)	4.0
CC(=O)OCC(OC(C)=O)C1OC(C)(C)OC1C1COC(C)(C)O1 (configuration not stated)	1.0
Cc1cc(/C=C2\C(=O)NC(=S)N(c3ccc(Cl)cc3)C2=O)c(C)n1-c1sc2c(c1C(=O)Nc1ccccc1)CCCC2	41.2*
COc1cc(CN2CCCC2)ccc1OCC(O)CN1CCCCCCC1 (configuration not stated)	0.8
O=C(Nc1ccc(-c2ccn[nH]2)cc1)C1CCCN(Cc2ccc3c(c2)CCO3)C1 (configuration not stated)	-2.0
COc1cc(/C=c2\sc3n(c2=O)C(c2ccccc2)C2=C(N=3)c3ccccc3CC2)cc(OC)c1O (configuration not stated)	4.6
O=C(c1ccc(OCc2ccccc2)cc1)c1coc2cc(Br)c(O)c(Br)c12	-6.1
Cc1cc(-c2n[nH]c3c2CN(C(=O)c2scc4c2CCCC4)CC3)no1	1.5
Cc1ccc2c(c1)N(Cc1ccccc1)CO2	-0.1
CCOC(=O)c1c2c(n3ccccc13)C(=O)c1ccccc1C2=O	-0.5
O=C(O)CCCCCN1C(=O)/C(=C2\SC(=S)N(CCCCCC(=O)O)C2=O)SC1=S	65.0*
SMILES	RBX1-CUL1 inh
COc1cc2oc(=O)cc(C)c2c(OC)c1OC(C)=O	0.6
CC1=NN(c2ccccc2)C(=O)C1C(=O)c1ccc(Cl)cc1 (configuration not stated)	-11.0
CCN(CC)S(=O)(=O)c1ccc(OC)c(NC(=O)COc2cccc(C)c2)c1	-1.4
COc1cc(/C=C2/C(=O)NN(c3ccc(I)cc3)C2=O)cc(OC)c1O	-2.8
CCCc1cc2c(cc1NC(=O)c1cc(F)c(F)cc1Cl)OCO2	2.8
CC(C)(c1ccc(OC(=O)c2ccc(Br)o2)cc1)c1ccc(OC(=O)c2ccc(Br)o2)cc1	9.4
Cc1ccc(NC(=O)CSc2nc(-c3ccc4c(c3)OCO4)ccc2C#N)cc1Cl	0.8
Cc1oc(-c2ccc(NC(=O)Cc3ccccc3)cc2)nc1CNC(=O)Cc1cccc2ccccc12	2.6
O=C(c1cccnc1)N1CCN(c2ncccn2)CC1	6.9
CCOc1ccccc1/C=C1\SC(=S)N(CC(=O)O)C1=O	3.7
Cn1nccc1C(=O)n1cnc2ccccc21	-8.6
COc1ccc(OCCn2cc(/C=C3\C(=O)NC(=S)N(c4ccc(OC)cc4)C3=O)c3ccccc32)cc1	-8.8
O=C1C=CC(Br)=CC(C(=O)/C=C/c2ccc(Cl)cc2)C1=O (configuration not stated)	0.7
Cc1cccc(N2C(=O)/C(=C/c3cc(C)n(-c4sc5c(c4C(=O)Nc4ccccc4)CCCC5)c3C)C(=O)NC2=S)c1	4.4
Fc1ccc(C2CC(c3cccs3)=NN2c2cccc(Cl)c2)cc1 (configuration not stated)	-16.7
COC(=O)c1ccc(N2NC(=O)/C(=C/c3ccc(-c4ccc(Cl)c(C(=O)O)c4)o3)C2=O)cc1	35.3*
c1ccc(C2=NOC(c3ccccc3)(c3ccccc3)C2)cc1	-8.9
CCOC(=O)c1cc(-c2ccc(/C=C3/C(=O)NN(c4ccccc4)C3=O)o2)ccc1Cl	-1.8
Cc1cc(C)cc(NS(=O)(=O)c2cc3[nH]c(=O)c(=O)[nH]c3cc2C)c1	-7.7
O=C(NC(=S)Nc1ccc(Cl)cc1C(F)(F)F)c1ccc(-c2cccc(Cl)c2Cl)o1	-3.8
CCc1ccc(-c2nc3cc(NC(=O)/C=C\c4ccco4)ccc3o2)cc1	5.7
Cc1ccc(N2C(=O)CCC2(C#N)c2ccccc2OCc2ccccc2)cc1 (configuration not stated)	-1.0
O=C(O)c1ccc(-c2ccc(/C=C3\SC(=O)N(Cc4ccc(F)cc4)C3=O)o2)cc1Cl	91.8*
O=C1CCCC1SC(=S)N1CCCCC1 (configuration not stated)	-6.4
Nc1ccccc1C(=O)Nc1ccc2c(c1)OCO2	-1.2
CC1N(C)c2cccc3cccc(c23)N1C	-21.9
Cc1ccccc1N1C(=O)/C(=C/c2cc(Cl)cc(Cl)c2O)C(=O)NC1=S	7.1
O=c1[nH]nnc2c1sc1nc3c(c(-c4ccco4)c12)CCc1ccccc1-3	67.1*
O=C1Nc2ccc(Br)cc2/C1=C/c1cc(O)c(O)c(Br)c1	65.7*
